The source of these data is PubChem BioAssay (NCI).

The panel holds about 83,000 compounds, 20% with a hit somewhere; the sample as a whole holds those more often.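 How to read the values: 0–100, growth inhibition (40 = 60% inhibited); 0, no net growth; -100 to 0, cell death (-40 = 40% of starting cells died; -100 = all dead).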 Values without a mark were called inactive. Calls of active or inactive are those of the source. The calls were made as follows: active = growth percent below 10; inactive = the rest.

This experiment relates to MDA-MB-468 breast. The experiment can be described thus: NCI-60 one-dose screen, 48 h (100 = growth as untreated, 0 = no growth, -100 = all killed). To be noted: 10 µM unless noted.
`O=C1C(=O)c2c(ccc3ccccc23)-c2ccccc21`: the growth was -79.9% (active).

Turning to `c1ccc(-c2nc3sc(C(c4ccccc4)c4ccccc4)nn3c2-c2ccccc2)cc1`, the growth is 96.1%.

In the case of `COc1cc(/C=C/C(=O)/C=C(O)/C=C/c2ccc(OC(=O)C34CC5CC(CC(C5)C3)C4)c(OC)c2)ccc1OC(=O)C12CC3CC(CC(C3)C1)C2`, the growth was 108%.

In the case of `O=C(c1nc2ccccc2[nH]1)C1C(c2ccc(Cl)cc2)C2CC3CCCC[C@H]3N2[C@@]12C(=O)Nc1cc(Cl)ccc12` (stereo partly drawn), the growth was 12.1%.

Regarding `COc1cc2c(c(OC)c1OC)-c1ccc(N=NC(N)=S)c(=O)cc1[C@@H](NC(C)=O)CC2`, the growth is -40.8% (active).

For `CC1CCN(C(=O)CCCl)c2ccccc21` (stereo not drawn), the growth was 108%.

As for `c1cnc2nc3c(cc2c1)oc1ccccc13`, the growth was 81%.

Turning to `C=C1C(=O)O[C@H]2[C@H]1CC/C(C(=O)NCCCCCCCCNC(=O)/C1=C/CC[C@@]3(C)O[C@H]3[C@H]3OC(=O)C(=C)[C@@H]3CC1)=C\CC[C@@]1(C)O[C@@H]21`, the growth is 35.7%.

Regarding `COC(=O)c1c(-c2ccccc2)csc1NC(=O)c1c(-c2ccccc2)noc1C`, the growth was 63.6%.

With `CC1CCc2c(sc3nc(SCC(=O)N/N=C/c4ccc(Cl)cc4)n(-c4ccccc4)c(=O)c23)C1` (stereo not drawn), the growth is 85.6%.

With `Cc1ccc(NC(=O)c2sc3nc4c(cc3c2N)C(=O)CCC4)cc1Cl`, the growth was 105%.

In the case of `COc1ccc(-c2nsc3c2NC(=O)CC3c2ccc(Cl)cc2)cc1` (stereo not drawn), the growth is 58.7%.

`CCN(C(=O)N1CCN(c2cc3c(cc2F)c(=O)c(C(=O)O)cn3C2CC2)CC1)c1nc(-c2ccccc2)cs1`: the growth is 13%.
